Bioassay records from PubChem BioAssay.
PfM18AAP inh: blocks P. falciparum M18 aspartyl aminopeptidase | recombinant PfM18AAP, H-Glu-NHMec fluorogenic cleavage | inhibition, % at 7.35 µM | AID 1822 | 290,000 compounds, 1.2% hits;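 active = inhibition above the campaign mean inhibition over all tested compounds plus 3 SD, cut at about 28% in these data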;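 also: 0% = plate median of test compound wells and 100% = 2 mM ZnCl2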
Fh CTSL1 inh: cathepsin L1 inhibition, PFM18AAP counter-screen; recombinant F. hepatica cathepsin L1, Z-Leu-Arg-MCA fluorescence; inhibition, % at 5.96 µM; 300,000 compounds, 0.49% hits; AID 1906;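 active = inhibition above the mean of all tested compounds plus 3 SD, set per screening campaign, cut at about 17% in these data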;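 also: 0% = plate median of test compound wells and 100% = 1 µM Z-Phe-Ala-diazomethylketone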
Rin1-Abl PPI inh: inhibitors of human Rin1-Abl protein interaction. TR-FRET Rin1/Abl binding, biochemical. AID 588664. inhibition, % at 7.35 µM. 360,000 compounds, 0.4% hits. P00519+Q13671; in the data active = inhibition above about 5%, passing the limit was not always enough
Calb FLC: affects C. albicans growth with fluconazole; C. albicans CaCi-2 (fluconazole-resistant clinical isolate) + fluconazole, Alamar Blue growth, 48 h; growth inhibition, % (concentration not given with the values); 300,000 compounds, 0.57% hits;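 active = growth inhibition above about 58% in most replicates, limit read from the data, passing the limit was not always enough; inconclusive = exactly half the replicates above a set limit; inactive = most replicates below a set limit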;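 also: all wells also contain fluconazole at 8 µg/ml as a sub-toxic cotreatment; 0% = median of DMSO wells and 100% = median of geldanamycin control wells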
Active calls of the source: *. Only some compounds are listed: those with a hit (about 2.1% of all), similar ones and a draw of the others.

Results for O=C(Nc1nc(-c2ccccn2)cs1)c1cc2ccccc2o1 ?
PfM18AAP inh: 4; Fh CTSL1 inh: -1; Rin1-Abl PPI inh: -2; Calb FLC: 99*

Results for Cc1ccc(N2CC(O)(c3cccs3)[N+]3=C2CCCC3)cc1 (centres undefined) ?
PfM18AAP inh: -5; Fh CTSL1 inh: -4; Rin1-Abl PPI inh: 0; Calb FLC: -18

Results for O=C(CSc1ccc2nnc(-c3ccccn3)n2n1)Nc1ccc(F)cc1 ?
PfM18AAP inh: 2; Fh CTSL1 inh: 50*; Rin1-Abl PPI inh: 0; Calb FLC: -12

How did COC(=O)c1sc2nc(SCC(=O)N(C)c3ccccc3)n(N)c(=O)c2c1C do in these assays?
PfM18AAP inh: -13; Fh CTSL1 inh: -6; Rin1-Abl PPI inh: -3; Calb FLC: 1

How did CCN(CC)CCN(C(=O)CCS(=O)(=O)c1ccccc1)c1nc2c(C)cc(C)cc2s1 do in these assays?
PfM18AAP inh: -1; Fh CTSL1 inh: 40*; Rin1-Abl PPI inh: 5; Calb FLC: 9

What do the screens show for `COc1cccc(/C=N/Nc2ncnc(Cl)c2N)c1O`?
PfM18AAP inh: 27; Fh CTSL1 inh: 2; Rin1-Abl PPI inh: -4; Calb FLC: 0

What do the screens show for `Cc1cccc(NC(=O)NC2CCCCCCC2)c1`?
PfM18AAP inh: 0; Rin1-Abl PPI inh: -3; Calb FLC: 124*

How did Nc1ccc(Oc2ncccn2)cc1 do in these assays?
PfM18AAP inh: 28*; Fh CTSL1 inh: -1; Rin1-Abl PPI inh: 2; Calb FLC: 14

Results for O=C(N/N=C/c1ccc(O)cc1O)c1ccc(CN2C(=O)c3cccc4cccc2c34)cc1 ?
PfM18AAP inh: 8; Fh CTSL1 inh: 11; Rin1-Abl PPI inh: -4; Calb FLC: 108*

Results for Cc1ccc(N2NC3(CCN(C(N)=O)CC3)NC2=O)cc1 ?
PfM18AAP inh: 5; Fh CTSL1 inh: -3; Calb FLC: 106*

How did CNC(=O)NC(=O)COC(=O)CCCSc1nc2ccccc2s1 do in these assays?
PfM18AAP inh: -13; Fh CTSL1 inh: -16; Rin1-Abl PPI inh: 0; Calb FLC: 3

How did CN(C)c1ccc(N=Cc2nc(-c3ccccc3)oc2OC(=O)c2ccccc2)cc1 do in these assays?
PfM18AAP inh: 10; Fh CTSL1 inh: 8; Rin1-Abl PPI inh: 0; Calb FLC: -12

What do the screens show for `O=C(Oc1ccc(Cl)c2cccnc12)N1CCOCC1`?
PfM18AAP inh: -12; Fh CTSL1 inh: 2; Rin1-Abl PPI inh: 2; Calb FLC: -8

How did COc1cccc(-c2nc(NCc3ccccc3)c3ccccc3n2)c1O do in these assays?
PfM18AAP inh: 3; Fh CTSL1 inh: 21*; Rin1-Abl PPI inh: -1; Calb FLC: 0

What do the screens show for `Cc1ccc(-c2nc3ccccc3c(=O)n2O)cc1`?
PfM18AAP inh: 3; Fh CTSL1 inh: -4; Rin1-Abl PPI inh: 1; Calb FLC: 5

How did COc1ccc(S(=O)(=O)/N=C2\C=C(Nc3ccc(O)cc3)C(=O)c3ccccc32)cc1 do in these assays?
PfM18AAP inh: 18; Fh CTSL1 inh: 92*; Rin1-Abl PPI inh: -4; Calb FLC: -9

Results for CCOC(=O)NNc1ccc2nonc2c1[N+](=O)[O-] ?
PfM18AAP inh: 21; Fh CTSL1 inh: 24*; Calb FLC: 15

How did CCCN1CCC(=NNC(=O)CSc2cc(C)c(Br)cc2C)CC1 do in these assays?
PfM18AAP inh: 4; Fh CTSL1 inh: -4; Rin1-Abl PPI inh: -2; Calb FLC: 1

How did Cc1ccc(NC(=O)CSc2ccc3nnc(-c4ccccn4)n3n2)cc1 do in these assays?
PfM18AAP inh: 1; Fh CTSL1 inh: -1; Rin1-Abl PPI inh: 5; Calb FLC: 1

Results for CC1CCN(c2ccccc2NC(=O)c2ccc(F)cc2)CC1 ?
PfM18AAP inh: 2; Fh CTSL1 inh: 18*; Rin1-Abl PPI inh: -1; Calb FLC: 10

How did C[C@H]1c2cccc(O)c2C(O)=C2C(=O)[C@]3(O)C(O)=C(C(N)=O)C(=O)[C@@H](N(C)C)C3[C@@H](O)C21 (some centres undefined) do in these assays?
Fh CTSL1 inh: 0; Rin1-Abl PPI inh: 5

What do the screens show for `O=C(C=Cc1ccccc1)c1cc(Br)ccc1O`?
Rin1-Abl PPI inh: 2

What do the screens show for `COc1cc(NC(=O)c2cc3ccccc3cc2O)c(OC)cc1Cl`?
PfM18AAP inh: -6; Fh CTSL1 inh: 4; Rin1-Abl PPI inh: -2; Calb FLC: -6

Results for CC(C)(C)OC(=O)NC1CONC1=O (centres undefined) ?
PfM18AAP inh: -2; Fh CTSL1 inh: -2; Rin1-Abl PPI inh: 2; Calb FLC: -7

What do the screens show for `S=C(NCCNC(=S)Nc1ccccc1)Nc1ccccc1`?
PfM18AAP inh: 6; Fh CTSL1 inh: -1; Rin1-Abl PPI inh: 1; Calb FLC: -5

What do the screens show for `Cc1cccc(Cn2nnc3c2C(=O)c2ccccc2C3=O)c1`?
PfM18AAP inh: 6; Fh CTSL1 inh: 19*; Rin1-Abl PPI inh: -5; Calb FLC: -10

How did Cc1ccc(N2C(=O)C(Cl)=C(N3CCN(C)CC3)C2=O)c(C)c1 do in these assays?
PfM18AAP inh: 7; Fh CTSL1 inh: 27*; Rin1-Abl PPI inh: -1; Calb FLC: 9

Results for COc1cc2c(cc1OC)CN(C(=O)CSc1nc3[nH]ncc3c(=O)n1-c1ccccc1)CC2 ?
PfM18AAP inh: 31*; Fh CTSL1 inh: -2; Calb FLC: -3

What do the screens show for `COc1ccc(NC(=O)c2cc3ccccc3cc2OC)cc1`?
PfM18AAP inh: 4; Fh CTSL1 inh: 0; Rin1-Abl PPI inh: -1; Calb FLC: 13

Results for COc1cc(OC)c2c(-c3cccc(-c4ccoc4)c3)cc(=O)oc2c1 ?
Rin1-Abl PPI inh: 2

How did Cc1ccc(S(=O)(=O)N(C)C)cc1NC(=O)c1cc(=O)c2ccccc2o1 do in these assays?
PfM18AAP inh: -2; Fh CTSL1 inh: -1; Rin1-Abl PPI inh: -1; Calb FLC: 0

What do the screens show for `COc1cccc(C2C(C(=O)c3cc4ccccc4o3)=C(O)C(=O)N2c2cc(C)on2)c1OC` (centres undefined)?
PfM18AAP inh: 2; Fh CTSL1 inh: 3; Rin1-Abl PPI inh: -1; Calb FLC: 78*

How did O=C(COc1ccc([N+](=O)[O-])cc1Cl)NCC1CCCO1 (centres undefined) do in these assays?
PfM18AAP inh: -6; Fh CTSL1 inh: 2; Rin1-Abl PPI inh: 5; Calb FLC: 4

How did CCOn1c(-n2nc(C)cc2C)nc2ccccc2c1=O do in these assays?
PfM18AAP inh: -7; Fh CTSL1 inh: 12; Rin1-Abl PPI inh: -1; Calb FLC: -2

What do the screens show for `CCOC(=O)C1=C(c2ccccc2)N2CCN=C2S1`?
PfM18AAP inh: 32*

How did O=C1CCCN1CCCN=c1c([N+](=O)[O-])nn(-c2ccc(Cl)cc2)n1O do in these assays?
PfM18AAP inh: 13; Rin1-Abl PPI inh: -11; Calb FLC: 85*

What do the screens show for `c1ccc(-c2nnc(SCc3ccncc3)o2)cc1`?
Rin1-Abl PPI inh: -3

Results for CC(C)C1Nc2ccc(C(=O)NCc3ccco3)cc2NC1=O (centres undefined) ?
PfM18AAP inh: 30*; Fh CTSL1 inh: -2; Rin1-Abl PPI inh: 3; Calb FLC: 6

What do the screens show for `O=C(CSc1nnnn1-c1ccc2c(c1)OCCO2)OC1CCCCC1`?
PfM18AAP inh: 1; Fh CTSL1 inh: 78*; Rin1-Abl PPI inh: 0
